Reference: ChEMBL document CHEMBL1201862, “PubChem BioAssay data set” (2004)
Out of some 400,000 compounds screened, about 2,100 (0.53%) were called active. Roughly 14% stayed inconclusive and do not appear here. This is one part of a sample in which actives are shown more often than they occur. The rule behind the calls is not given here.

target: Ataxin-2 (Homo sapiens) (UniProt Q99700); test: qHTS for Inhibitors of ATXN expression.; assay type: functional
Sequence (Q99700 whole entry): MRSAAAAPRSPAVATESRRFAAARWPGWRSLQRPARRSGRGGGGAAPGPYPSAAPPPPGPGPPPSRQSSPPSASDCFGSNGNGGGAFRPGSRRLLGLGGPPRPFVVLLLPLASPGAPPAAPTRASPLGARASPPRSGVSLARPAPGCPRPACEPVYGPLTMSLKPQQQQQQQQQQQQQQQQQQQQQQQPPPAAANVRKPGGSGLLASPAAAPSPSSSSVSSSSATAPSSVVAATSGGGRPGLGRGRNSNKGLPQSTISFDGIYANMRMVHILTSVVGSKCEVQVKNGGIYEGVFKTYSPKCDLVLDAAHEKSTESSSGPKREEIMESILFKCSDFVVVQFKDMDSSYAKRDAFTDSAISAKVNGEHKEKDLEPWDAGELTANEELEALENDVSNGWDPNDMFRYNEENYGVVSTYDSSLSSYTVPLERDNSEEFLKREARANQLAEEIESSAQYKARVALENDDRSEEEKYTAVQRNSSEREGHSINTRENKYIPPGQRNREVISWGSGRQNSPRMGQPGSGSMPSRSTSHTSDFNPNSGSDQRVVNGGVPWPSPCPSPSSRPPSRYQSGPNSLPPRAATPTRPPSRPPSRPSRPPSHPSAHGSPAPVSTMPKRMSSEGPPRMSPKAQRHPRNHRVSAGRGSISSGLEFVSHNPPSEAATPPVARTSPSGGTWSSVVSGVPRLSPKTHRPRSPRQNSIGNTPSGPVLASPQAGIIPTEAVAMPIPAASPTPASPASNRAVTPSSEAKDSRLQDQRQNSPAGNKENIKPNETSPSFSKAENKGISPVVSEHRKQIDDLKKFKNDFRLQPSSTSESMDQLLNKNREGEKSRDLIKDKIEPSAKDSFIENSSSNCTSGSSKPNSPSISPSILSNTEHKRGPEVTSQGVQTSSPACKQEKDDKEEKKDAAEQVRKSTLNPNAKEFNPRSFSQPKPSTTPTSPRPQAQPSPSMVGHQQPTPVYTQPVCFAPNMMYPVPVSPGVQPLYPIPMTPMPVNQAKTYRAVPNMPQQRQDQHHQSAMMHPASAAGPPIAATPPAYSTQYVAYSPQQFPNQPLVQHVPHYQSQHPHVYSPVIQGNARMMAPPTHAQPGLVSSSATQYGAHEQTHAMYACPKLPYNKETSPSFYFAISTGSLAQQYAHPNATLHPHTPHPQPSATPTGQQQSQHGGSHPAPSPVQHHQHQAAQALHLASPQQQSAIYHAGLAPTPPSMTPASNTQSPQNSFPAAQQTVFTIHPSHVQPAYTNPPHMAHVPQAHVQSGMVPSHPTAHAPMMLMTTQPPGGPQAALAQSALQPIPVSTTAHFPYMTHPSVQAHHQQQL

| Structure (SMILES) | Potency |
| --- | --- |
| O=[N+]([O-])c1ccc(/C=N/Nc2ncc(-c3ccccc3)cn2)cc1 | inactive |
| COc1ccc(Cn2c(C(=O)O)c(CNCCc3ccco3)c3ccc(C)cc32)cc1 | 31.6 µM (active) |
| CCOCCCNC(=O)c1ccc2nc(-c3ccc(OC)c(OC)c3)c(-c3ccc(OC)c(OC)c3)nc2c1 | inactive |
| CCN(CC)C(=O)C1=C(C)N(Cc2ccc(C(C)(C)C)cc2)C(=O)C(CC(=O)NC(c2ccccc2)c2ccccc2)C1 (configuration not stated) | 28.2 µM (active) |
| O=C1OCc2ccc(NS(=O)(=O)c3ccc(C(F)(F)F)cc3)cc21 | inactive |
| O=C(NC1CC1)c1cccc2c1C(=O)c1ccc(N3CCC(Cc4ccccc4)CC3)cc1S2(=O)=O | inactive |
| CC1(C)C([N+](=O)[O-])C(c2ccc(F)cc2)NC(c2ccc(F)cc2)C1[N+](=O)[O-] (configuration not stated) | inactive |
| COc1ccc(CNCCSc2nnnn2C)c(OC)c1OC | inactive |
| CN[C@H]1C[C@H]2c3[nH]c4ccc(-c5cccc(C)c5)cc4c3CCN2C[C@H]1[C@H](C)O | 39.8 µM (active) |
| COc1ccc(C(=O)/C(=C\c2ccco2)N2C=CC=CC2=C(C#N)C#N)cc1 | 1.78 µM (active) |
| c1csc(CNc2nc(Oc3ccncc3)c3sccc3n2)c1 | inactive |
| COC(=O)C1CCN(C(=O)COC(=O)c2ccc(N3CCCC3=O)cc2)CC1 | inactive |
| CC1(C)CC(NC(=O)c2ccc(Cl)c(S(=O)(=O)N(Cc3ccccc3)c3ccccc3)c2)CC(C)(C)N1 | 22.4 µM (active) |
| COCCN(CCOC)C(=O)c1cc2c(=O)n3ccccc3nc2s1 | inactive |
| O=C(O)c1cccc(CSc2nnc(-c3cccnc3)o2)c1 | inactive |
| Cc1ccnc(NC(=O)c2cc3c(=O)oc4ccc(C)cc4c3s2)c1 | 20 µM (active) |
| CCOc1ccc(-c2nnc(SCC(=O)Nc3ccc4c(c3)c3ccccc3n4CC)n2N)cc1 | 31.6 µM (active) |
| C=C(C)CN=C(S)NN=C1c2ccccc2-c2ccccc21 | inactive |
| O=C1/C(=C/Nc2nnc(CCCO)[nH]2)c2ccccc2C(=O)N1c1ccccc1Cl | inactive |
| Cc1ccc2nc3c(cc(C(=O)NCC4CCCO4)c(=N)n3CCCOC(C)C)c(=O)n2c1 (configuration not stated) | inactive |
| O=C1CN2CCC1C/C2=C\c1ccnc2c(Cl)cccc12 (configuration not stated) | inactive |
| C=C1C(=O)OC2C=C(CO)C3OC3C3OC3(C)CC(OC(=O)/C(=C/C)COC(C)=O)C12 (configuration not stated) | 16.8 µM (active) |
| CC(=O)Nc1cccc(-c2ccnc3c2CC(C(=O)Nc2ccc(F)c(Cl)c2)O3)c1 (configuration not stated) | 22.4 µM (active) |
| O=C(NCCCNC(=O)c1cnccn1)c1ccc(Br)cc1 | inactive |
| CSc1nsc(SCC(=O)Nc2ccccc2C(N)=O)n1 | inactive |
| O=C(Oc1ccc(Cl)c2cccnc12)c1cccnc1 | inactive |
| COc1ccc([N+](=O)[O-])cc1NC(=O)C(C)OC(=O)CN1C(=O)C2CC=CCC2C1=O (configuration not stated) | inactive |
